The source made the active and inactive calls. No rule for the calls is given here.

The conditions of one assay: Ebola virus entry assay, ratio channel.
For orientation: AC50 means the concentration giving half of the maximal activity seen. In the case of `N[C@H](C(=O)O)[C@@H](O)c1ccc(O)c(O)c1`, the AC50 was 20 µM (active).
Turning to `CCOC(C(=O)OCCN(C)C)(c1ccccc1)c1ccccc1`, the AC50 is 25.1 µM (active).
The same measure, in the same setting: as for `COC[C@@H](c1ccc(C(F)(F)F)cc1)N1CCN(C2(C)CCN(C(=O)c3c(C)ncnc3C)CC2)C[C@H]1C`, the figure is 25.1 µM (active).
The same measure, in the same setting: as for `COc1cc2c(cc1OC)C(C(C(=O)N(CCc1ccc(OC)c(OC)c1OC)CCc1ccc(OC)c(OC)c1OC)c1ccccc1)=NCC2` (stereo not drawn), the figure is 11.2 µM (active).
For the compound `CCCCCOc1ccccc1/C(=C\SC)n1ccnc1`, the outcome was inactive.
Same read-out and setting: for `COc1ccc2c(c1)c(CC(=O)O)c(C)n2C(=O)c1ccc(Cl)cc1` the value was “inactive”.
Consider `COc1ccc(-c2nc3ccc(C4=NNC(=O)CC4C)cc3[nH]2)cc1` (stereo not drawn), for which the AC50 was 14.1 µM (active).
Turning to `COc1cc(NS(=O)(=O)c2ccc(N)cc2)nc(OC)n1`, the result was inactive.
Same read-out and setting: as for `CCCCC(=O)O[C@]1(C(=O)CO)CC[C@H]2[C@@H]3CCC4=CC(=O)CC[C@]4(C)[C@H]3[C@@H](O)C[C@@]21C`, the entry is “inactive”.
Consider `CN(C)[C@@H]1C(=O)C(C(=O)NCN2CCCC2)=C(O)[C@@]2(O)C(=O)C3=C(O)c4c(O)cccc4[C@@](C)(O)C3C[C@@H]12` (stereo partly drawn), for which the AC50 is 11.2 µM (active).
Turning to `Nc1c2c(nc3ccccc13)CCCC2O` (stereo not drawn), the outcome was inactive.
With `Nc1ccc2c(c1)CN1C(=O)c3ccccc3C1=N2`, the outcome was inactive.
In the case of `OCCN1CCN(CCCN2c3ccccc3C=Cc3ccccc32)CC1`, the AC50 is 14.1 µM (active).
`Cc1ccc2c(Br)cc(Br)c(O)c2n1`: the AC50 was 39.8 µM (active).
`CCCCCCCCCCCCCCCC[N+](C)(C)Cc1ccccc1`: the AC50 is 22.4 µM (active).
In the case of `CC/C(=C(/CC)c1ccc(O)cc1)c1ccc(O)cc1`, the result was inactive.
Same read-out and setting: as for `C=CC[C@]1(O)CC[C@H]2[C@@H]3CCC4=CC(=O)CCC4=C3C=C[C@@]21C`, the entry is “inactive”; as for `CCOC(=O)OCC/C(SC(=O)OCC)=C(\C)N(C=O)Cc1cnc(C)nc1N`, “inactive”.
With `CCCC(=O)OC[C@@H](OC(=O)CCC)[C@@H](OC(=O)CCC)[C@H](Cn1c2nc(=O)[nH]c(=O)c-2nc2cc(C)c(C)cc21)OC(=O)CCC`, the outcome was inactive.
Same read-out and setting: for `CCN(CC)C(=O)Nc1ccc(OCC(O)CNC(C)(C)C)c(C(C)=O)c1` (stereo not drawn) the value was “inactive”.
As for `CN(C)CCn1nnnc1SCC1=C(C(=O)O)N2C(=O)[C@@H](NC(=O)Cc3csc(N)n3)[C@H]2SC1`, the AC50 was 28.2 µM (active).
As for `CCOC(=O)OC(C)OC(=O)[C@@H]1N2C(=O)[C@@H](NC(=O)[C@H](N)c3ccccc3)[C@H]2SC1(C)C` (stereo partly drawn), the outcome was inactive.
Regarding `CN1C2CCC(C)(C)C1CC(OC(=O)C(O)(c1cccs1)c1cccs1)C2` (stereo not drawn), the AC50 is 15.8 µM (active).
With `COC(=O)c1nc(Cl)c(Cl)nc1N`, the AC50 is 4.47 µM (active).
For the compound `C[C@@H]1CCN(C(=O)[C@H](CCCN=C(N)N)NS(=O)(=O)c2cccc3c2NC[C@H](C)C3)[C@@H](C(=O)O)C1`, the outcome was inactive.
Still for that read-out and setting: for `C=CCNc1nc(NCC=C)nc(N2CCN(C(c3ccc(F)cc3)c3ccc(F)cc3)CC2)n1` the value was “inactive”.
Regarding `c1cnc(N2CCN(Cc3ccc4c(c3)OCO4)CC2)nc1`, the outcome was inactive.
On to `O=C1OC2(c3ccc(O)cc3Oc3cc(O)ccc32)c2ccccc21`, for which the AC50 was 7.94 µM (active).
`C[C@]12CC[C@H]3[C@@H](CCC4=CC(=O)CC[C@@]43C)[C@@H]1CC[C@@H]2C(=O)CO`: the result was inactive.
Still for that read-out and setting: as for `O=C(COc1ccc(Cl)cc1)N1CCN(Cc2ccc3c(c2)OCO3)CC1`, the entry is “inactive”.
Consider `CCN(CCCCOC(=O)c1ccc(OC)c(OC)c1)C(C)Cc1ccc(OC)cc1` (stereo not drawn), for which the AC50 was 15.8 µM (active).
On to `C#CCN(C)CCCOc1ccc(Cl)cc1Cl`, for which the result was inactive.
Still for that read-out and setting: for `C[C@@H]1C[C@H]2[C@@H]3CCC4=CC(=O)C=C[C@]4(C)[C@@]3(F)[C@@H](O)C[C@]2(C)[C@@]1(O)C(=O)COC(=O)c1ccncc1` the value was “inactive”; for `O=C(/C=C/c1ccccc1)NCCO`, “inactive”.
Take `CC[C@H]1C[C@H]2[C@@H]3CCC4=CC(=O)CC[C@@H]4[C@H]3CC[C@]2(C)[C@H]1O`: the half-maximal activity concentration (AC50) was 15.8 µM (active).
For the compound `Nc1nc2ccccc2n1Cc1ccc(F)cc1`, the outcome was inactive.
Turning to `CCC(=O)O[C@]1(C(=O)SCF)[C@H](C)C[C@H]2[C@@H]3C[C@H](F)C4=CC(=O)C=C[C@]4(C)[C@@]3(F)[C@@H](O)C[C@@]21C`, the outcome was inactive.
On the same count and under the same terms, for `CC(C)NCCCC1(C(N)=O)c2ccccc2-c2ccccc21` the value was “inactive”; for `Nc1ccc(C(=O)N2CC3CC(CN(Cc4ccccc4)C3)C2)cc1`, “inactive”.

The conditions of the next assay: Ebola virus entry assay, reporter ratio channel; Channel type: primary.
For the compound `N[C@H](C(=O)O)[C@@H](O)c1ccc(O)c(O)c1`, the AC50 was 20 µM (active).
On to `CCOC(C(=O)OCCN(C)C)(c1ccccc1)c1ccccc1`, for which the AC50 is 25.1 µM (active).
For the compound `COC[C@@H](c1ccc(C(F)(F)F)cc1)N1CCN(C2(C)CCN(C(=O)c3c(C)ncnc3C)CC2)C[C@H]1C`, the AC50 is 25.1 µM (active).
On the same count and under the same terms, as for `COc1cc2c(cc1OC)C(C(C(=O)N(CCc1ccc(OC)c(OC)c1OC)CCc1ccc(OC)c(OC)c1OC)c1ccccc1)=NCC2` (stereo not drawn), the figure is 11.2 µM (active).
Take `CCCCCOc1ccccc1/C(=C\SC)n1ccnc1`: the result was inactive.
Same read-out and setting: as for `COc1ccc2c(c1)c(CC(=O)O)c(C)n2C(=O)c1ccc(Cl)cc1`, the entry is “inactive”.
For the compound `COc1ccc(-c2nc3ccc(C4=NNC(=O)CC4C)cc3[nH]2)cc1` (stereo not drawn), the AC50 was 14.1 µM (active).
`COc1cc(NS(=O)(=O)c2ccc(N)cc2)nc(OC)n1`: the outcome was inactive.
On the same count and under the same terms, as for `CCCCC(=O)O[C@]1(C(=O)CO)CC[C@H]2[C@@H]3CCC4=CC(=O)CC[C@]4(C)[C@H]3[C@@H](O)C[C@@]21C`, the entry is “inactive”.
For the compound `CN(C)[C@@H]1C(=O)C(C(=O)NCN2CCCC2)=C(O)[C@@]2(O)C(=O)C3=C(O)c4c(O)cccc4[C@@](C)(O)C3C[C@@H]12` (stereo partly drawn), the half-maximal activity concentration (AC50) was 11.2 µM (active).
Take `Nc1c2c(nc3ccccc13)CCCC2O` (stereo not drawn): the outcome was inactive.
For the compound `Nc1ccc2c(c1)CN1C(=O)c3ccccc3C1=N2`, the outcome was inactive.
Consider `OCCN1CCN(CCCN2c3ccccc3C=Cc3ccccc32)CC1`, for which the AC50 was 14.1 µM (active).
The same measure, in the same setting: for `Cc1ccc2c(Br)cc(Br)c(O)c2n1` the value was 39.8 µM (active); for `CCCCCCCCCCCCCCCC[N+](C)(C)Cc1ccccc1`, 22.4 µM (active).
Turning to `CC/C(=C(/CC)c1ccc(O)cc1)c1ccc(O)cc1`, the result was inactive.
On to `C=CC[C@]1(O)CC[C@H]2[C@@H]3CCC4=CC(=O)CCC4=C3C=C[C@@]21C`, for which the AC50 is 35.5 µM (active).
Turning to `CCOC(=O)OCC/C(SC(=O)OCC)=C(\C)N(C=O)Cc1cnc(C)nc1N`, the result was inactive.
On the same count and under the same terms, for `CCCC(=O)OC[C@@H](OC(=O)CCC)[C@@H](OC(=O)CCC)[C@H](Cn1c2nc(=O)[nH]c(=O)c-2nc2cc(C)c(C)cc21)OC(=O)CCC` the value was “inactive”.
As to `CCN(CC)C(=O)Nc1ccc(OCC(O)CNC(C)(C)C)c(C(C)=O)c1` (stereo not drawn), the outcome was inactive.
`CN(C)CCn1nnnc1SCC1=C(C(=O)O)N2C(=O)[C@@H](NC(=O)Cc3csc(N)n3)[C@H]2SC1`: the AC50 was 28.2 µM (active).
As to `CCOC(=O)OC(C)OC(=O)[C@@H]1N2C(=O)[C@@H](NC(=O)[C@H](N)c3ccccc3)[C@H]2SC1(C)C` (stereo partly drawn), the outcome was inactive.
For `CN1C2CCC(C)(C)C1CC(OC(=O)C(O)(c1cccs1)c1cccs1)C2` (stereo not drawn), the AC50 was 15.8 µM (active).
Still for that read-out and setting: for `COC(=O)c1nc(Cl)c(Cl)nc1N` the value was 4.47 µM (active).
Consider `C[C@@H]1CCN(C(=O)[C@H](CCCN=C(N)N)NS(=O)(=O)c2cccc3c2NC[C@H](C)C3)[C@@H](C(=O)O)C1`, for which the outcome was inactive.
Same read-out and setting: as for `C=CCNc1nc(NCC=C)nc(N2CCN(C(c3ccc(F)cc3)c3ccc(F)cc3)CC2)n1`, the entry is “inactive”; as for `c1cnc(N2CCN(Cc3ccc4c(c3)OCO4)CC2)nc1`, “inactive”.
Consider `O=C1OC2(c3ccc(O)cc3Oc3cc(O)ccc32)c2ccccc21`, for which the AC50 is 7.94 µM (active).
In the case of `C[C@]12CC[C@H]3[C@@H](CCC4=CC(=O)CC[C@@]43C)[C@@H]1CC[C@@H]2C(=O)CO`, the result was inactive.
Regarding `O=C(COc1ccc(Cl)cc1)N1CCN(Cc2ccc3c(c2)OCO3)CC1`, the AC50 is 39.8 µM (active).
Same read-out and setting: for `CCN(CCCCOC(=O)c1ccc(OC)c(OC)c1)C(C)Cc1ccc(OC)cc1` (stereo not drawn) the value was 15.8 µM (active).
With `C#CCN(C)CCCOc1ccc(Cl)cc1Cl`, the AC50 is 39.8 µM (active).
Still for that read-out and setting: as for `C[C@@H]1C[C@H]2[C@@H]3CCC4=CC(=O)C=C[C@]4(C)[C@@]3(F)[C@@H](O)C[C@]2(C)[C@@]1(O)C(=O)COC(=O)c1ccncc1`, the figure is 39.8 µM (active).
On the same count and under the same terms, as for `O=C(/C=C/c1ccccc1)NCCO`, the figure is 39.8 µM (active); as for `CC[C@H]1C[C@H]2[C@@H]3CCC4=CC(=O)CC[C@@H]4[C@H]3CC[C@]2(C)[C@H]1O`, 15.8 µM (active).
Still for that read-out and setting: for `Nc1nc2ccccc2n1Cc1ccc(F)cc1` the value was 39.8 µM (active).
In the case of `CCC(=O)O[C@]1(C(=O)SCF)[C@H](C)C[C@H]2[C@@H]3C[C@H](F)C4=CC(=O)C=C[C@]4(C)[C@@]3(F)[C@@H](O)C[C@@]21C`, the outcome was inactive.
On the same count and under the same terms, as for `CC(C)NCCCC1(C(N)=O)c2ccccc2-c2ccccc21`, the entry is “inactive”.
As to `Nc1ccc(C(=O)N2CC3CC(CN(Cc4ccccc4)C3)C2)cc1`, the AC50 was 31.6 µM (active).

These data come from PubChem BioAssay (NCATS).
